# Records with an inconclusive call do not appear. Where a call stands in place of a potency, no number is given. Active and inactive are the calls of the source. Calls follow the shape of the dose curve; as a rule, active = well fitted activation curve with a large enough effect in the repeat runs; inconclusive = weak or mixed curves; inactive = flat fitted curve, though single readings scatter.
# Test: A CellTox Green Cytotoxicity Assay to monitor cytotoxicity in HepG2 cells - 32 hour (AID 1224883); also: nearly all actives have a fitted effect of over 50% in size
# Settings: CellTox Green fluorescence; series mostly up to 76.8 µM
# Description: National Center for Advancing Translational Sciences [NCATS]
# NIH Chemical Genomics Center [NCGC]
# U.S. Environmental Protection Agency [EPA]
# National Institutes of Environmental Health Sciences [NIEHS]
# National Toxicology Program [NTP]
# Cell-based models are critical for drug discovery. Determining the natural cytotoxic effects resulting from test compounds is an essential research activity. A CellTox Green Cytotoxicity Assay to monitor cytotoxicity in real time of continues cell culture during 40 hours of the compound treatment was used to screen Tox21 10K library compounds in HepG2 cells. CellTox Green Cytotoxicity Assay is a nonlytic, homogeneous, biofluorescent method to measure cytotoxicity in cell culture after experimental manipulation. The assay system uses a proprietary asymmetric cyanine dye that is excluded from viable cells but preferentially stains the dead cell's DNA. […] Viable cells produce no appreciable increases in fluorescence. Therefore, the fluorescence signal produced by the binding interaction with dead cell DNA is proportional to cytotoxicity.
# The mixture of HepG2 cell suspension and reagents were dispensed at 600cells/6 ul/well in 1536-well tissue culture treated black solid bottom plates using a Multidrop dispenser. After the assay plates were incubated at a 37 C/5% CO2 incubator for 5 hours, 23 nL of compounds dissolved in DMSO, positive and negative controls was transferred to the assay plate by a pintool work station. The plates were incubated at 37 C for 40 hours. The fluorescence intensity were measured at 0h, 8h, 16h, 24h, 32h and 40h time points using ViewLux plate reader during compound treatment.
# Potency is read from the fitted curve at half-maximal effect.
SMILES,Potency,cytotoxicity increase
SCc1ccco1,inactive,
C[C@H]1CC[C@@H]2[C@@H](C)[C@H]3[C@H](C[C@H]4[C@@H]5CC=C6CC(O[C@@H]7O[C@H](CO)[C@H](O)[C@H](O[C@@H]8O[C@H](CO)[C@@H](O)[C@H](O)[C@H]8O)[C@H]7O[C@H]7O[C@@H](C)[C@H](O)[C@@H](O)[C@H]7O)CC[C@]6(C)[C@H]5CC[C@]34C)N2C1 (stereo not given in full),22.6 µM (active),
CCc1nn(C)c(C(=O)NCc2ccc(C(C)(C)C)cc2)c1Cl,inactive,
CCOC(=O)c1ccccc1S(=O)(=O)NC(=O)Nc1nc(Cl)cc(OC)n1,inactive,
Cc1cc(Cl)ccc1O[C@H](C)C(=O)O,inactive,
CC(C)(C)C(O)/C(=C\c1ccc(Cl)cc1Cl)n1cncn1 (stereo not given),59.3 µM (active),
CS(=O)(=O)c1ccc(C(=O)C2C(=O)CCCC2=O)c([N+](=O)[O-])c1,44.4 µM (active),
N#CCCC(Br)(C#N)CBr (stereo not given),30.9 µM (active),
Fc1ccc(Oc2ccnc3cc(Cl)cc(Cl)c23)cc1,inactive,
CCN(CC)C(=S)[S-].CCN(CC)C(=S)[S-].[Zn+2],9.69 µM (active),
CC1(C)C(/C=C(\Cl)C(F)(F)F)C1C(=O)OC(C#N)c1cccc(Oc2ccccc2)c1 (stereo not given),inactive,
CC(C)CC(C)(c1ccc(O)cc1)c1ccc(O)cc1,43.8 µM (active),
CCC(C)c1cc(C(C)(C)C)cc(-n2nc3ccccc3n2)c1O (stereo not given),inactive,
CC(=[OH+])/C=C(/C)[O-].CC(=[OH+])/C=C(\C)[O-].CC(=[OH+])/C=C(\C)[O-].[Al],inactive,
CCOP(=S)(OCC)SCCS(=O)(=O)CC,inactive,
COc1cc(C=O)cc2c1[C@H](COC(N)=O)[C@]1(OC(C)=O)ON2C[C@H]2[C@@H]1N2C(C)=O,0.0977 µM (active),
O=[N+]([O-])O.O=[N+]([O-])O.[Cd],43.6 µM (active),
CCOCCOC(C)=O,inactive,
CCCCN(CCCC)C(=S)[S-].CCCCN(CCCC)C(=S)[S-].[Zn+2],21.9 µM (active),
O=C(Cl)c1ccc(Cl)cc1,inactive,

SMILES,Potency,cytotoxicity increase
CCCCCCCCCCCCCC[P+](CCCCCC)(CCCCCC)CCCCCC (tested in a mixture with another compound),24.6 µM (active),
COC[C@H](C)N(C(=O)CCl)c1c(C)csc1C,inactive,
CC(=O)O[C@H]1CC[C@@]2(C)C(=CC[C@@H]3[C@@H]2CC[C@]2(C)C(=O)CC[C@@H]32)C1,inactive,
N#Cc1ccccc1Cl,inactive,
Brc1c(Br)c(Br)c(Oc2c(Br)c(Br)c(Br)c(Br)c2Br)c(Br)c1Br,,0.162% [at 15.8 µM] (inactive)
O=S(=O)(c1ccc(Cl)cc1)c1ccc(Cl)cc1,inactive,
C[C@@H]1O[C@@H](O[C@@H]2C=C3CC[C@@H]4[C@H](CC[C@]5(C)[C@@H](c6ccc(=O)oc6)CC[C@]45O)[C@@]3(C)CC2)[C@H](O)[C@H](O)[C@H]1O,inactive,
CC(C)CCCCCOC(=O)c1ccccc1C(=O)OCCCCCC(C)C,inactive,
COC12CC[C@@]3(C[C@@H]1C(C)(O)C(C)(C)C)[C@H]1Cc4ccc(O)c5c4[C@@]3(CCN1CC1CC1)[C@H]2O5 (stereo not given in full),38.6 µM (active),
C1CCC2CCCCC2C1 (stereo not given),inactive,
O=C(CCl)Nc1ccccc1,inactive,
CCC[CH2][Sn]([CH2]CCC)([CH2]CCC)[O]C(=O)c1ccccc1,0.692 µM (active),
COP(=O)(CCC(=O)NCO)OC,inactive,
CCN,inactive,
O=c1[nH]c2ccccc2n1C1CCN(CCCC(c2ccc(F)cc2)c2ccc(F)cc2)CC1,24.5 µM (active),
CC(C)C1CCC(Cc2ccc(Cl)cc2)C1(O)Cn1cncn1 (stereo not given),43.2 µM (active),
CC(Cl)CN(C)C (stereo not given),inactive,
BrCBr,inactive,
Oc1c(Br)c(Br)c(Br)c(Br)c1Br,inactive,
CCOC(=O)C1(c2ccccc2)CCN(CCC(C#N)(c2ccccc2)c2ccccc2)CC1,inactive,

# Reference: PubChem BioAssay (Tox21)
